Hits are enriched below; roughly 1.2% of the tested compounds scored in any of these assays.
NPR1 activator – GC-A (human) enzyme activation. P16066. HEK293 GC-A cells, cGMP TR-FRET, EC30 ANP; 0% at EC30 ANP, 100% saturating ANP. activation, % at 10 µM. actives 0.14% (n = 370,000). AID 1671463; in the data active = activation above about 40%
GC-B act – GC-B (human) receptor activation | AID 1920062 | activation, % at 10 µM | P20594 | HEK293-GC-B cells, CNP EC30, cGMP TR-FRET; 0% at EC30 CNP, 100% saturating CNP | actives 0.11% (n = 370,000);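 active = activation at 10 µM reaching about 35% in either raw or pattern-adjusted values, limit read from the data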
Neddylation inh – blocks human cullin neddylation | inhibition, % at 25 µM | P61081+Q13564 | TR-FRET cullin neddylation, biochemical | AID 651699 | actives 0.58% (n = 360,000); in the data active = inhibition above about 36%
NOD2 RIPK2 PPI – NOD2-RIPK2 protein interaction inhibition | O43353 | CHO BLA complementation NOD2-RIPK2, CCF4 ratio | inhibition, % at 4.98 µM | actives 0.38% (n = 360,000) | AID 624267; in the data active = inhibition above about 21%;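 note: 0% = vehicle only and 100% = reference blocker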
Target sequence (O43353 whole entry, looked up): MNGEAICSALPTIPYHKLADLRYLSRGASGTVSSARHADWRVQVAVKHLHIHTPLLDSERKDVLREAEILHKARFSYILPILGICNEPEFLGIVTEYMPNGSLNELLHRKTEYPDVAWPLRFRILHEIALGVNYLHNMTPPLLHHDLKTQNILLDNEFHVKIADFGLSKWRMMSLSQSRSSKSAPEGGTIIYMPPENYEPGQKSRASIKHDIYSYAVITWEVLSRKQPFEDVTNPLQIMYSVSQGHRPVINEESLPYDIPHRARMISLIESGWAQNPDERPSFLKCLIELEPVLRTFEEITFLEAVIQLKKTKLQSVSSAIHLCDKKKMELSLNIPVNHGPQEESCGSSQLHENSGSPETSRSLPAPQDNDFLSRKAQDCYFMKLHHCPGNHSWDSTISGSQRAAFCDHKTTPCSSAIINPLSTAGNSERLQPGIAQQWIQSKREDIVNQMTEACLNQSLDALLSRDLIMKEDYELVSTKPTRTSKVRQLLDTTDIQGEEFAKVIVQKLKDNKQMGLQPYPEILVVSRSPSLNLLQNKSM
TLR4-MyD88 BLA – inhibitors of human TLR4-MyD88 binding; O00206+Q99836; HeLa CL3-4 TLR4/MyD88 BLA complementation, FRET ratio; inhibition, % at 8.4 µM; actives 0.18% (n = 200,000); AID 861; in the data active = inhibition above about 25%;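 note: 0% = vehicle and 100% = reference inhibitor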
TLR9-MyD88 block – blocks human TLR9 binding to MyD88 | Q9NR96+Q99836 | CHO BLA complementation TLR9-MyD88, CCF4 FRET ratio | inhibition, % at 4.98 µM | actives 0.21% (n = 340,000) | AID 504734;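 active = inhibition above the mean over all tested compounds plus 3 SD, cut at about 21% in these data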;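 note: 0% = DMSO only wells and 100% = clavulanate BLA inhibitor control wells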
NOD2 RIPK2 conf – NOD2-RIPK2 interaction inhibition confirmed. CHO cells, NOD2-RIPK2 BLA complementation, CCF4 FRET. actives 70% (n = 1,200). inhibition, % at 4.98 µM. shares compounds with NOD2 RIPK2 PPI;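 active = mean inhibition across replicates above a set limit taken from the earlier primary screen, cut at about 21% in these data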;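 note: 0% = DMSO-only wells and the high end = clavulanate BLA-blocked wells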
BLA counter – counter-screen for NOD2-RIPK2 interaction inhibitors: BLA reporter | shares compounds with NOD2 RIPK2 PPI | actives 57% (n = 1,200) | inhibition, % at 4.98 µM | CHO BLA reporter, CCF4 FRET ratio, counterscreen | AID 624371;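 active = mean inhibition above the low-control mean inhibition plus three low-control SD, cut at about 11% in these data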;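 note: 0% = DMSO only wells and 100% = clavulanate high control wells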
Neddyl conf – confirmation of human cullin neddylation inhibitors; calls only at 25 µM; shares compounds with Neddylation inh; actives 13% (n = 1,800); TR-FRET cullin neddylation biochemical assay; in the data active = inhibition above about 40%;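 note: neddylation substrate is the cullin 1 ring ligase complex with SKP2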
* marks the source's active call; other numbers are inactive results; i = inactive; x = no result given; + = active, no number.

SMILES	NPR1 activator	GC-B act	Neddylation inh	NOD2 RIPK2 PPI	TLR4-MyD88 BLA	TLR9-MyD88 block	NOD2 RIPK2 conf	BLA counter	others
CC[C@@H](CO)NC(=O)[C@@H]1C=C2c3cccc4[nH]cc(c34)C[C@H]2N(C)C1	-4	-5	45*	0	x	1	x	x
CC(C#N)CCC#N (stereo not drawn)	0	-4	4	5	x	1	x	x
C[N+](C)(C)CC1CCCC1=O (stereo not drawn)	0	4	3	7	x	-1	x	x
CC1(O)CCC2C3CCC4=CC(=O)CCC4=C3C=CC21C (stereo not drawn)	-2	1	40*	-2	x	9	x	x	Neddyl conf=i
CCCCCCC(=O)N/N=C/c1c(O)n(CCCC)c(=S)[nH]c1=O	-2	0	50*	-4	x	-3	x	x	Neddyl conf=i
CN1[C@@H]2CCC[C@H]1CC(=O)C2	1	3	-1	-4	x	9	x	x
COc1cc2c(cc1/C=C/[N+](=O)[O-])OCO2	9	0	6	40*	13	-5	65*	-5
CCOC(=O)[C@]12Cc3ccc(C)cc3[C@H]1N(C1CCCCC1)C(=O)c1ccccc12	-23	-19	-3	52*	x	x	54*	1
Cc1ccc(-c2cc(-c3ccccc3)cc(-c3ccccc3)[n+]2-c2ccc(C(=O)O)cc2)cc1	1	2	34*	-2	x	5	x	x	Neddyl conf=+
COc1cc2c(cc1OC)-c1c(OC)c(OC)cc3c1[C@H](C2)N(C)CC3	4	-14	-7	8	4	-6	x	x
CCOC(=O)[C@]12Cc3cc(C)ccc3[C@H]1N(C1CCCCC1)C(=O)c1ccccc12	-22	-18	2	56*	x	x	66*	0
COC1CC2C=C(C)C=CC=CC(=O)NC(c3ccccc3)CC=CCCC(O)CC(=O)C2=C1O (stereo not drawn)	-26	-8	5	67*	x	x	102*	79*
Cc1ccccc1CCNCc1cc2cccc(C)c2[nH]c1=O	-4	0	7	-13	x	8	x	x
C[C@@H]([C@@H](O)c1ccccc1)N(C)C(=O)Cc1ccccc1	3	6	-6	-4	x	0	x	x
COc1c2c(cc3c1OCO3)CC[N+](C)=C2	4	8	-17	-12	-22	6	x	x
O=[N+]([O-])c1ccc(Cl)cc1	7	-4	4	-1	x	1	x	x
Cn1c(O)c(/C=N/NC(=O)c2ccncc2)c(=O)[nH]c1=S	2	-3	33	-1	x	x	x	x
Cc1ccc(-n2nc(C)cc2NC(=O)COc2cc(C)cc3oc(=O)c4c(c23)CCC4)cc1	0	1	43*	-4	7	7	x	x	Neddyl conf=i
COc1cc(/C=C/[N+](=O)[O-])ccc1OC(=O)c1cccnc1	4	2	13	22*	x	-1	86*	6
CC(C)(OOC1(c2ccccc2)NC(=O)c2ccccc21)c1ccccc1 (stereo not drawn)	-20	-14	1	-9	x	x	x	x
CCOC(=O)c1ccc(NC(=O)N2C[C@@H]3C[C@@H](C2)c2cccc(=O)n2C3)cc1	1	-4	1	-5	x	3	x	x
O=C(O)c1ccc(-[n+]2c(-c3ccccc3)cc(-c3ccccc3)cc2-c2ccccc2)cc1	1	2	-14	-2	x	-3	x	x
COc1cc2c(cc1O)CC1c3c(cc(O)c(OC)c3-2)CCN1C (stereo not drawn)	-4	2	43*	12	-1	-23	x	x
COc1ccc(/C=N\N=C(N)N)cc1	-2	5	-24	0	1	1	x	x
CCCCCn1c(=O)c(C(=O)NC(C)c2ccccc2)c(O)c2ccccc21 (stereo not drawn)	3	-1	6	-7	x	-7	x	x
SMILES	NPR1 activator	GC-B act	Neddylation inh	NOD2 RIPK2 PPI	TLR4-MyD88 BLA	TLR9-MyD88 block	NOD2 RIPK2 conf	BLA counter	others
O=C(NCCCN1CC1)Nc1cccc2ccccc12	-3	1	15	-2	x	-7	x	x
NC(N)=N/N=C/c1ccc(N2CCOCC2)cc1	-8	-3	54*	-8	-6	0	x	x	Neddyl conf=i
CC1CCN(C(CC(=O)c2ccccc2)C(=O)c2ccccc2)CC1 (stereo not drawn)	13	14	1	28*	x	0	12	-3
CCCCn1c(O)c(/C=N/NC(=O)c2ccncc2)c(=O)[nH]c1=S	-2	0	40*	7	x	8	x	x
COC(=O)C1=C(c2ccc(OC(F)(F)F)cc2)C[C@@H]2CC[C@H]1N2C(=O)NCc1ccco1	-2	-3	x	x	x	x	x	x
CCCCC(=O)N/N=C/c1c(O)n(CCc2ccccc2)c(=O)[nH]c1=O	-3	2	45*	-3	x	x	x	x	Neddyl conf=i
C1CC2NCCC3NCCC(N1)N32 (stereo not drawn)	-2	5	2	-8	x	-6	x	x
CN(C)CC(C(=O)Cc1ccccc1)c1ccccc1 (stereo not drawn)	-32	-13	8	57*	x	-19	11	-6
CN(C)CCSC1c2ccccc2CSc2ccccc21 (stereo not drawn)	-11	-6	2	3	x	x	x	x
CC(=O)O[C@H]1C[C@@H]2OC3C=C(C)CCC3(C)[C@@]1(C)[C@@]21CO1 (stereo partly drawn)	0	4	4	24*	x	-2	28*	0
CC(=O)OC1CC2OC3C=C(C)CCC3(C)C1(C)C21CO1 (stereo not drawn)	-1	8	-3	25*	x	x	27*	0

Source: PubChem BioAssay
